Assay results as given in PubChem BioAssay (Tox21).
Inconclusive results are not listed. Where a call stands in place of a potency, no number is given. Some structures have more than one record in an assay (separate samples or runs), and their calls can disagree. The source made the active and inactive calls. Unless noted, the call rests on the fitted dose curve; in most records, active means well fitted curve in the direction sought with a large enough effect in the repeat runs; inconclusive means weak or mixed curves; inactive means no such curve, though single readings can be large; an effect the other way counts as inactive or inconclusive.

Key:
[1] = qHTS assay to identify small molecule agonists of the vitamin D receptor (VDR) signaling pathway - cell viability counter screen (AID 743224); further: series mostly up to about 63 µM; nearly all actives have a fitted effect of over 50% in size
Method in brief: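 VDR-bla cells, 4 h after plating, exposed to compounds for 16 h at 37C; viability then read in the same wells as CellTiter-Glo luminescence after 30 min at room temperature, following the bla FRET read.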

[2] = qHTS assay to identify small molecule agonists of the NFkB signaling pathway (AID 1159509; active means well fitted curve in the direction sought with a large enough effect in the signal ratio in the repeat runs, not every such curve was filed as active; the % refers to the signal ratio; further: series mostly up to about 61 µM)
Method in brief: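 NFkB-bla ME-180 cells carry a beta-lactamase reporter under an NF-kB response element. They were plated overnight, then exposed to compounds for 5 h at 37 C. Read-out is LiveBLAzer FRET after 1.5 hr at room temperature (405 nm excitation; 460/530 nm emission).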

[3] = qHTS assay to identify small molecule agonists of the NFkB signaling pathway - cell viability counter screen (AID 1159515; calls by dose curve; further: series mostly up to about 61 µM; nearly all actives have a fitted effect of over 55% in size)
Method in brief: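 NFkB-bla ME-180 cells, 2,000/well, plated overnight at 37 C; compound added for 5 hr at 37 C. Viability read in the same wells as the bla reporter, by CellTiter-Glo luminescence after 30 min at room temperature.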

[4] = qHTS assay to identify small molecule agonists of the endoplasmic reticulum stress response signaling pathway (AID 1159516; active means well fitted activation curve with a large enough effect in the signal ratio in the repeat runs, not every such curve was filed as active; the % refers to the signal ratio)
Method in brief: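 CellSensor ESRE-bla HeLa cells, 1,500 per well, plated overnight, then exposed to compounds for 5 hr at 37 C. Beta-lactamase reporter read with LiveBLAzer B/G FRET substrate after 2 hr at room temperature, 405 nm excitation, 460 and 530 nm emission.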

[5] = qHTS assay to identify small molecule agonists of the endoplasmic reticulum stress response signaling pathway - cell viability counter screen (AID 1159517; calls by dose curve;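 further: HeLa cells carrying an ER stress response element beta-lactamase reporter; series mostly up to about 61 µM; nearly all actives have a fitted effect of over 50% in size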)
Method in brief: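 HeLa cells carrying an ESRE-driven beta-lactamase reporter receive compound for 5 hr at 37 C. Cell viability is then gauged with CellTiter-Glo by luminescence, 30 min at room temperature.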

[6] = qHTS assay to identify small molecule antagonists of the retinoid-related orphan receptor gamma (ROR-gamma) signaling pathway - cell viability counter screen (AID 1159520); further: nearly all actives have a fitted effect of over 50% in size
Method in brief: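 Cytotoxicity was read from cellular ATP (CellTiter-Glo luminescence) after 16 hr at 37 C with 1 uM doxycycline induction. The inducer was added 2 hr after compound transfer to Tet-on ROR gamma CHO cells.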

[7] = molecular target: Nuclear receptor ROR-gamma (Homo sapiens) (UniProt P51449); experiment: qHTS assay to identify small molecule antagonists of the retinoid-related orphan receptor gamma (ROR-gamma) signaling pathway (AID 1159521; further: nearly all actives have a fitted effect of over 50% in size; further: potency means the concentration at half of the fitted maximal effect)
Method in brief: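 RORγ antagonism is scored from reduced reporter luminescence in Tet-on CHO cells. Induction used 1 uM final doxycycline hyclate for 16 h at 37 C, following a 2 h compound exposure.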

[8] = qHTS assay to identify small molecule agonists of the AP-1 signaling pathway - cell viability counter screen (AID 1159525; calls by dose curve; further: nearly all actives have a fitted effect of over 55% in size; further: potency means the concentration at half of the fitted maximal effect)
Method in brief: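 Luminescent ATP readout (Cell Titer Glo, 30 min RT), normalised to DMSO and tetra n-octyl ammonium bromide controls. Cells were ME-180 AP-1-bla in 0.5% dialyzed FBS Opti-MEM, with a 5 h, 37 °C compound exposure.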

[9] = qHTS assay to identify small molecule agonists of the AP-1 signaling pathway (AID 1159526; calls by dose curve)
[10] = molecular target: Retinoic acid receptor RXR-alpha (Homo sapiens) (UniProt P19793); experiment: qHTS assay to identify small molecule agonists of the RXR signaling pathway (AID 1159527; calls by dose curve; further: nearly all actives have a fitted effect of over 35% in size)
Method in brief: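 qHTS of the Tox21 10K library in GeneBLAzer RXR-alpha HEK 293T cells carrying a beta-lactamase reporter […]; 16 hr treatment, 9-cis retinoic acid as agonist control, FRET read-out.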

[11] = qHTS assay to identify small molecule agonists of the RXR signaling pathway - cell viability counter screen (AID 1159529); further: nearly all actives have a fitted effect of over 50% in size; further: potency means the concentration at half of the fitted maximal effect
Method in brief: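 Cell viability is measured by CellTiter-Glo luminescence, 30 min at room temperature, in wells already read for beta-lactamase. Engineered HEK 293T cells (RXR-alpha-UAS-bla) are dosed 16 hr at 37 C. Tetraoctyl ammonium bromide serves as positive control.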

[12] = qHTS assay to identify small molecule antagonists of the retinoid acid receptor (RAR) signaling pathway - cell viability counter screen (AID 1159551); further: nearly all actives have a fitted effect of over 35% in size
Method in brief: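 C3RL4 RARE-luciferase cells, 1,000/well, incubated overnight, then dosed with compound plus 1 uM retinol (final). After 6 hr at 37 C, viability read by CellTiter-Glo ATP luminescence following 30 min at room temperature.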

[13] = qHTS assay to identify small molecule antagonists of the retinoic acid receptor (RAR) signaling pathway (AID 1159552; further: nearly all actives have a fitted effect of over 50% in size)
Method in brief: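 Quantitative HTS in C3RL4 RARE-luciferase reporter cells. Compounds were added with 1 uM (final) retinol; luminescence was read after 6 hr.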

[14] = qHTS assay to identify small molecule agonists of the retinoic acid receptor (RAR) signaling pathway (AID 1159553)
Method in brief: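 C3RL4 RARE-luciferase cells were seeded at 1,000/well and grown overnight at 37 C, then exposed to compounds for 6 hr at 37 C, 5% CO2. Luciferase reagent was added and luminescence was read after 30 min at room temperature.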

[15] = qHTS assay to identify small molecule antagonists of the vitamin D receptor (VDR) signaling pathway - cell viability counter screen (AID 743225); further: nearly all actives have a fitted effect of over 50% in size
Method in brief: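 Cells (VDR-UAS-bla HEK 293T) are plated, rested 4 h at 37C, dosed with compound and 3 nM final 1-alpha,25-dihydroxy vitamin D3, and incubated 16 h. Viability is taken from CellTiter-Glo luminescence in the reporter wells.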

Sequence of Retinoic acid receptor RXR-alpha (Homo sapiens) (P19793 whole entry, looked up): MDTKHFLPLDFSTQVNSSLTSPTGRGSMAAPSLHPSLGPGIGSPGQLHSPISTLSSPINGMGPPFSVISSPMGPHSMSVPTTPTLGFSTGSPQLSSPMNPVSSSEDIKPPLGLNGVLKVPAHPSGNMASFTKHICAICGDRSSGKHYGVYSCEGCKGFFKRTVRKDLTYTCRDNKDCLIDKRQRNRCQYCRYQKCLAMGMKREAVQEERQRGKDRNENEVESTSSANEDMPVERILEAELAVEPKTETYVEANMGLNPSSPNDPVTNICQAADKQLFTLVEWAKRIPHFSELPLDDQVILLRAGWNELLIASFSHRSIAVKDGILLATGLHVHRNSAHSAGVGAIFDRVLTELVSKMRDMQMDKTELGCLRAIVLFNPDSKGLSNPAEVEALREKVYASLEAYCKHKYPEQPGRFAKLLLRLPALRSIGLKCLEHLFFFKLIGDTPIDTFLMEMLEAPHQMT

Row | SMILES | Potency [1] | outcome [2] | outcome [3] | outcome [4] | Potency [5] | Potency [6] | Potency [7] | Potency [8] | Potency [9] | Potency [10] | Potency [11] | Potency [12] | Potency [13] | Potency [14] | Potency [15]
1 | CCCCOCCO | inactive | inactive | inactive | inactive | inactive | inactive | inactive | inactive | inactive | inactive | inactive | inactive | inactive | inactive | 
2 | NC(=O)/N=N/C(N)=O | inactive | inactive | inactive | inactive |  | inactive | inactive | inactive | inactive | inactive | inactive | inactive | inactive | inactive | 
3 | COC(=O)c1ccc(C(=O)OC)cc1 | inactive | inactive | inactive | inactive |  | inactive | 1.96 µM (active) and inactive | 12.5 µM (active) and inactive | inactive | inactive | 15.7 µM (active) and inactive | inactive | inactive | inactive | inactive
4 | COCC(C)O (stereo not given) | inactive | inactive | inactive | inactive | inactive | inactive |  | inactive | inactive | inactive | inactive | inactive |  |  | inactive
5 | CCCCCCCCCCCCOCC1CO1 (stereo not given) | inactive | inactive | inactive | inactive | inactive | inactive | inactive | inactive | inactive | inactive | inactive | inactive | inactive | inactive | inactive
6 | CC1(C)CC(N=C=O)CC(C)(CN=C=O)C1 (stereo not given) | inactive | inactive | inactive | inactive | inactive | inactive | inactive | inactive | inactive | inactive | inactive | inactive | inactive | inactive | inactive
7 | C=C1C2CCC(C2)C1(C)C (stereo not given) | inactive | inactive | inactive | inactive | inactive | inactive | inactive | inactive | inactive | inactive | inactive | inactive | inactive | inactive | inactive
8 | C=CC(=O)OCCCCCCCC(C)C | inactive | inactive | inactive | inactive | inactive | inactive | inactive | inactive | inactive | inactive | inactive | inactive | inactive | inactive | 
9 | CCCCCCCCCCC=CC1CC(=O)OC1=O (stereo not given) | inactive | inactive | inactive | inactive | inactive | inactive | 54.8 µM (active) and inactive | inactive | inactive | inactive | inactive | inactive |  |  | 
10 | COCC(=O)O | inactive | inactive | inactive | inactive | inactive | inactive | inactive | inactive | inactive | inactive | inactive | inactive | inactive | inactive | inactive
11 | NCc1cccc(CN)c1 | inactive | inactive | inactive | inactive | inactive | inactive | inactive | inactive | inactive | inactive | inactive | inactive | inactive | inactive | inactive
12 | O=[N+]([O-])c1cccc(Cl)c1 | inactive | inactive | inactive | inactive |  | inactive | inactive | inactive | inactive | inactive | inactive | inactive | inactive | inactive | 
13 | CCCCCCOC(C)=O | inactive | inactive | inactive | inactive | inactive | inactive |  | inactive | inactive | inactive | inactive | inactive |  |  | inactive
14 | CCCCNC(N)=O | inactive | inactive | inactive | inactive | inactive | inactive | inactive | inactive | inactive | inactive | inactive | inactive | inactive | inactive | 
15 | CCCCOCCOCCOC(=O)CCCCC(=O)OCCOCCOCCCC | inactive | inactive | inactive | inactive |  | inactive | inactive | inactive | inactive | inactive | inactive | inactive | inactive | inactive | inactive
16 | CC(=O)CCc1ccccc1 | inactive | inactive | inactive | inactive | inactive | inactive | inactive | inactive | inactive | inactive | inactive | inactive | inactive | inactive | inactive
17 | O=C(O)c1ccc([N+](=O)[O-])cc1 | inactive | inactive | inactive | inactive | inactive | inactive | inactive | inactive | inactive | inactive | inactive | inactive |  |  | inactive
18 | Cc1cc(=O)[nH]c(C(C)C)n1 | inactive | inactive | inactive | inactive | inactive | inactive | inactive | inactive | inactive | inactive | inactive | inactive | inactive | inactive | inactive
